AMA1-RON2 inh: AMA1-RON2 (P. falciparum) interaction inhibition; AlphaScreen AMA1-biotinylated RON2 peptide binding; Potency, µM (doses to about 58.2 µM), without a hit: at the highest dose activity change, negative = inhibition, actives largely listed as inhibitors; 360,000 compounds, 0.2% hits; AID 720542;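 also: potency is read from the fitted curve at half-maximal effect; 0% = vehicle wells and -100% = peptide control; nearly all actives have a fitted effect of over 45% in size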
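AMA1 (3D7) with his tag at 25 nM final met compounds first, then biotinylated RON2 peptide at 25 nM; detection used donor plus acceptor beads, 10 µg/mL apiece, read by AlphaScreen after 30 min at room temperature.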
Tb PYK inh: blocks Trypanosoma brucei pyruvate kinase. TbPYK enzyme, Kinase-Glo Plus ATP luminescence, 45 min. 410,000 compounds, 0.12% hits. Q57TT1. Potency, µM (titrated, usually from 76.8 µM), for the others: at the top dose activity, negative = inhibition, hits mostly inhibitors; also: potency is read from the fitted curve at half-maximal effect; % is scaled to controls: 0 for no effect and ±100 for the full control effect; nearly all actives have a fitted effect of over 50% in size
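Enzyme and substrate buffer are dispensed first and compound is pin-transferred. ADP at 130 uM final then starts the reaction, which runs 45 min at room temperature. Detection reagent is added for 10 min before luminescence is imaged.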
RE007 growth inh: less growth of the S. pombe RE007 Vpr strain; Potency, µM (top dose mostly 92.2 µM), for the others: at the highest dose activity change, negative = less growth, most hits filed as inhibitors; S. pombe RE007 Vpr strain, BacTiter-Glo ATP luminescence, 24 h; AID 651644; 360,000 compounds, 0.21% hits; active = well fitted falling curve with a large enough effect; inconclusive = small, poorly fitted or top-dose-only effect; inactive = no such curve, though single readings can be large or run the other way; also: potency is read from the fitted curve at half-maximal effect; % is scaled to controls: 0 for no effect and ±100 for the full control effect; nearly all actives have a fitted effect of over 50% in size
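Fission yeast RE007 carrying one integrated HIV-1 vpr copy, seeded at OD 0.01 in PMG+AL medium with 23 nL pinned compound. Grown 24 h at 30 degrees; viability read by BacTiter-Glo luminescence after 5 min.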
LmPK inh: blocks Leishmania mexicana pyruvate kinase activity | Q27686 | Potency, µM (top dose mostly 57.5 µM), for the others: at the highest dose activity change, negative = inhibition, actives largely listed as inhibitors | purified LmPK, Kinase-Glo ATP luminescence, 1 h | 290,000 compounds, 0.37% hits; also: potency is read from the fitted curve at half-maximal effect; % is scaled to controls: 0 for no effect and ±100 for the full control effect
Target sequence (Q27686 whole entry, looked up): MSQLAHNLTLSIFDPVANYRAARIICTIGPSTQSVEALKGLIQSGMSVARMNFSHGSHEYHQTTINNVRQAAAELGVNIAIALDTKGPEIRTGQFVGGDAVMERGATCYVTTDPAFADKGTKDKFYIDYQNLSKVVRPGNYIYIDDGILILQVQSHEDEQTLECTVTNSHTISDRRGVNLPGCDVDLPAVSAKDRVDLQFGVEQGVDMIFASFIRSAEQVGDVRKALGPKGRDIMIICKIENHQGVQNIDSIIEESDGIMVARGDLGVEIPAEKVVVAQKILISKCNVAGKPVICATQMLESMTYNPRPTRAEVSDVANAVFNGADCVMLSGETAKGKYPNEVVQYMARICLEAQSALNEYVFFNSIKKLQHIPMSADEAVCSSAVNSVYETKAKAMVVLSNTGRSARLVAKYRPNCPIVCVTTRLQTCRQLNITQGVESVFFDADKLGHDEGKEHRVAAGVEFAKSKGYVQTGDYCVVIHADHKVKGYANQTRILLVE
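0.1 nM LmPK, 0.5 mM PEP, 0.1 mM ADP; 50 mM imidazole pH 7.2, 7 mM MgCl2, 50 mM KCl; 1 h RT. Kinase-Glo luminescence readout, normalized to no-enzyme (full inhibition) and uninhibited wells.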
SARS PLpro yeast-1: SARS-CoV PLP inhibition in yeast; S. cerevisiae expressing SARS-CoV PLpro, growth rescue; Potency, µM (titrated, usually from 32.9 µM), without a hit: top-dose activity, positive = growth rescue, most hits filed as activators; 330,000 compounds, 0.19% hits; calls by dose curve; also: potency is read from the fitted curve at half-maximal effect; 0% is about no effect; nearly all actives have a fitted effect of over 55% in size
SARS PLpro yeast-2: Inhibits SARS-CoV PLP in yeast, hit validation; yeast expressing SARS-CoV PLpro, growth phenotype rescue; 1,000 compounds, 19% hits; shares compounds with SARS PLpro yeast-1; calls only; call rule not given here
* hit, by the source's call; i = inactive; ? = inconclusive; / = no result given; + = active, no number; [ ] = dose if it differs, or a comment. The list is not random: actives were taken first. Their share in the collection is about 0.81%. Unless noted, calls follow the shape of the dose curve; as a rule, active = well fitted curve in the direction sought with a large enough effect; inconclusive = small, poorly fitted or top-dose-only effect, or another doubt; inactive = no such curve, though single readings can be large; an effect the other way counts as inactive or inconclusive.

SMILES | AMA1-RON2 inh | Tb PYK inh | RE007 growth inh | LmPK inh | SARS PLpro yeast-1 | SARS PLpro yeast-2
COc1ccc(C(=O)CC(=O)C(=O)Nc2cc(C)ccc2C)cc1 | 39% | -4% | -15% | 6% | 1% | /
Cc1cc(C(=O)N/N=C/c2ccncc2)c(C)o1 | 17% | 0% | -3% | ? | 0% | /
Cc1ccc(C)c(N2C(=O)C3C4C=CC(CC4)C3C2=O)c1 (configuration not stated) | -8% | 4% | -20% | 1% | 2% | /
COc1cc(C(=O)NC(=S)NNC(=O)c2cnccn2)cc(OC)c1OC | -48% | -3% | 13% | -4% | ? | i
O=C(CC1SC(N2CCCCC2)=NC1=O)Nc1cccc(C(=O)Nc2ncccc2O)c1 (configuration not stated) | 61% | -5% | 10% | / | ? | i
Nc1cc(=O)[nH]c(SCC(=O)NCCC2=CCCCC2)n1 | -13% | 7% | -4% | / | 2% | /
CCn1cc(C(=O)O)c(=O)c2cc(F)c(N3CCN(S(=O)(=O)c4ccc(NC(=O)OC)cc4)CC3)cc21 | 6% | -1% | / | 6% | ? | i
CC1(Cc2cccc(C(F)(F)F)c2)C(=O)Nc2ccc(-c3ccc(F)c(Cl)c3)cc21 (configuration not stated) | 0% | 2% | 6% | / | / | /
CC(CC(c1ccccc1)c1ccccc1)NC(C)(C)C (configuration not stated) | / | 0% | / | / | / | /
COc1ccc(-c2c/c(=N\c3nc(-c4ccccc4)c(C)s3)c3ccccc3o2)cc1O | -24% | -2% | 4% | 1% | ? | +
COCCn1c2c([n+](Cc3cnccn3)c1C)C(=O)c1ccccc1C2=O | / | 0% | / | / | / | /
Nc1cc(S(=O)(=O)N2CCOCC2)ccc1N1CCCCC1 | -7% | ? | 0% | / | -42% | /
CCCn1c(NC(=O)c2cccc(C)c2C)nc2ccccc21 | 88% | 2% | ? | 9% | ? | i
CCN(CC)c1ccc(/C=N/NC(=O)CCC(=O)NCc2ccccc2)c(O)c1 | 21% | -10% | 11% | 5% | 4µM* | i
COc1cccc(C(C)(O)c2nc(-c3cccc(C(F)(F)F)c3)cs2)c1 (configuration not stated) | 20% | -8% | ? | / | / | /
C/C(CC(=O)NC1CCCCCC1)=N\NC(=O)c1cnccn1 | 67% | 1% | 4% | 1% | 3.5µM* | i
COc1cccc(/C=N/Nc2ncnc(Cl)c2N)c1O | -19% | -7% | 13% | -2% | 4.5µM* | i
COc1ccc(/C=C2\CCc3ccccc3C2=O)cc1OC | ? | 1% | -21% | -10% | -23% | /
COc1cccc(-n2nnc3c(=O)n(CC(=O)OCc4ccccc4)cnc32)c1 | 2% | -7% | -9% | -1% | ? | i
CCCNC(=S)NCc1ccc(Cl)cc1 | -22% | 2% | -11% | 2% | ? | i
CC(C)C[C@H]1CN=C(N(C)C)N1CCCCc1ccccc1 | -1% | 6% | -7% | / | 6.3µM* | i
O=C(Nc1cc2c(cc1C(=O)c1ccccc1Cl)OCCO2)c1ccccc1 | / | -6% | / | / | / | /
COc1cccc(/C=C/c2nc(C#N)c(N3CCN(C)CC3)o2)c1 | / | -3% | / | / | / | /
O=C(Nc1nc2ccccc2n1CCN1CCOCC1)c1cn(-c2ccccc2)nc1-c1ccccc1 | 29% | -1% | -26% | 3% | ? | ?
Cc1ccc(NC(=O)CN(C)S(=O)(=O)c2cccs2)cc1C | -1% | -9% | -1% | 9% | ? | i
SMILES | AMA1-RON2 inh | Tb PYK inh | RE007 growth inh | LmPK inh | SARS PLpro yeast-1 | SARS PLpro yeast-2
Cc1ccc(N2CCN(S(=O)(=O)c3ccc(Cl)s3)CC2C)cc1 (configuration not stated) | -29% | 2% | 4% | -3% | -7% | /
O=C(C1=C(O)C(=O)N(CCCN2CCOCC2)C1c1ccncc1)c1cc2ccccc2o1 (configuration not stated) | / | / | / | 1% | 13µM* | +
O=C(CCC(=O)c1ccc(F)cc1)NC1CCCN(Cc2ccccc2F)C1 (configuration not stated) | 0% | 0% | 5% | 3% | 0% | /
COC(=O)N1CCC[C@@]2(CCN(c3ccccn3)C2)C1 | / | -3% | / | / | / | /
Clc1ccc(-c2nc(-c3ccccn3)no2)cc1Cl | 6% | 2% | -18% | ? | 2% | /
CCCCCN(C(=O)NC(=O)Nc1ccc(C)cc1C)S(C)(=O)=O | 3% | 0% | -2% | 10% | -2% | /
C/C(=N\NC(=O)C(C)n1nc(C)c([N+](=O)[O-])c1C)c1ccccc1O (configuration not stated) | 86% | ? | 3% | 4% | ? | i
CCN(CC)S(=O)(=O)c1ccc(N/N=C/c2ccc(O)cc2O)nc1 | 5% | 1% | -8% | 3% | 5µM* | i
C=CCc1ccc(OCCn2cncn2)c(OC)c1 | -9% | 3% | 4% | -1% | ? | i
O=[N+]([O-])c1ccc2c(c1)Cc1cc(F)ccc1-2 | ? | -4% | -18% | / | / | /
C=C(C)Cn1c(SCC(=O)N/N=C/c2c(O)ccc3ccccc23)nc2ccccc2c1=O | 37% | -4% | 0% | 9% | 10µM* | +
Cc1oc(-c2ccc(C(=O)NCc3ccc(F)cc3)cc2)nc1CS(=O)c1ccccc1 (configuration not stated) | / | -8% | / | / | / | /
CCOC(=O)COc1ccc(F)cc1C(=O)c1ccn2nc(-c3ccc(Cl)cc3)cc2n1 | / | 3% | / | / | / | /
CCOC(=O)[C@]12CCC=C1N(Cc1cccc3ccccc13)C(=O)[C@H](CC(=O)NCCCOC)C2 | 5% | -4% | -9% | / | / | /
CCOC(=O)N1CCN(C(=O)CSCC(=O)Nc2nc(-c3ccc(Cl)s3)cs2)CC1 | -4% | 0% | 10% | -1% | 13µM* | ?
Cc1ccc2c(c1)-c1nc3ccccc3cc1C2=NC1CCCCC1 | -9% | 6% | 2% | -10% | ? | i
O=C(Nc1ccc(F)cc1)C(c1ccccc1)N1CCN(S(=O)(=O)c2ccccc2)CC1 (configuration not stated) | -7% | 5% | -1% | 2% | ? | i
C/C(CC(=O)Nc1ccc(N(C)C)cc1)=N\NC(=O)Cc1csc(N)n1 | 25% | -11% | 1% | -2% | 18µM* | i
